Laboratory results: PubChem BioAssay AID1159580 (chemical genetic matrix, 2015)
Hit rate of the full screen: of about 5,500 compounds, about 2,000 (36%) were called active. About 18% were inconclusive and are not listed. Rule as the data show it: active = normalized growth mostly below about 0.91 (no sharp cut-off); inconclusive = no clear call, values can overlap the other calls; inactive = mostly above about 0.92. This is one part of the list.

Test: chemical genetic growth profiling, strain panel (AID 1159580);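 also: tested at 20 µM; growth read once vehicle control cultures reached saturation at 30 °C; 1 = growth at the plate median or of vehicle wells; lower values mean less growth of the strain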
Settings: growth OD
[1] = S. cerevisiae deletion strains, locus YAL040C, strain CLN3, hits give low values
[2] = S. cerevisiae deletion strains, locus YCL061C, strain MRC1 (second series), hits give low values
[3] = S. cerevisiae deletion strains, locus YDR363W, strain ESC2, hits give low values
[4] = S. cerevisiae deletion strains, locus YER002W, strain NOP16, hits give low values
[5] = S. cerevisiae deletion strains, locus YJR075W, strain HOC1, hits give low values
[6] = S. cerevisiae deletion strains, locus YMR263W, strain SAP30, hits give low values
[7] = S. cerevisiae deletion strains, locus YMR307W, strain GAS1, hits give low values
[8] = S. cerevisiae deletion strains, locus YNL153C, strain GIM3, hits give low values
[9] = S. cerevisiae deletion strains, locus YNL175C, strain NOP13, hits give low values
[10] = S. cerevisiae deletion strains, locus YNL197C, strain WHI3, hits give low values
[11] = S. cerevisiae deletion strains, locus YNL224C, strain SQS1, hits give low values
[12] = S. cerevisiae deletion strains, locus YNL322C, strain KRE1, hits give low values
[13] = S. cerevisiae deletion strains, locus YOR083W, strain WHI5 (second series), hits give low values
[14] = S. cerevisiae deletion strains, locus YPL241C, strain CIN2, hits give low values
[15] = S. cerevisiae deletion strains, locus YAL013W, strain DEP1, hits give low values
[16] = S. cerevisiae deletion strains, locus YBR229C, strain ROT2, hits give low values
[17] = S. cerevisiae deletion strains, locus YDL101C, strain DUN1, hits give low values
[18] = S. cerevisiae deletion strains, locus YGR078C, strain PAC10, hits give low values
[19] = S. cerevisiae deletion strains, locus YLR039C, strain RIC1, hits give low values
[20] = S. cerevisiae deletion strains, locus YLR262C, strain YPT6, hits give low values
[21] = S. cerevisiae deletion strains, locus YPL055C, strain LGE1, hits give low values

Measured: normalized growth

NCC1OC(O[C@@H]2[C@H](O)C(OC3C(O)C(N)CC(N)C3OC3OC(CO)C(O)C(O)C3N)O[C@@H]2CO)C(N)C(O)C1O (stereo partly drawn)
inactive: [1] 1.07 | [2] 1 | [3] 1.02 | [4] 1.02 | [5] 1 | [6] 0.997 | [7] 1 | S. cerevisiae deletion strains, locus YNL128W, strain TEP1, hits give low values 1.01 | [8] 1.03 | [9] 1.01 | [10] 1.01 | [11] 1.01 | [12] 0.993 | [13] 1.02 | [14] 1

CCc1cc2c(cc1C(=O)CC1(O)C(=O)Nc3ccc(Br)cc31)C(C)(C)CCC2(C)C (stereo not drawn)
inactive: [15] 1.01 | [16] 1.01 | S. cerevisiae deletion strains, locus YCL061C, strain MRC1, hits give low values 1.02 | [17] 1.02 | S. cerevisiae deletion strains, locus YDL134C, strain PPH21, hits give low values 1.01 | S. cerevisiae deletion strains, locus YDR150W, strain NUM1, hits give low values 0.953 | S. cerevisiae deletion strains, locus YEL061C, strain CIN8, hits give low values 0.978 | [18] 1.02 | S. cerevisiae deletion strains, locus YHR030C, strain SLT2, hits give low values 1.02 | S. cerevisiae deletion strains, locus YHR087W, strain rtc3, hits give low values 0.961 | S. cerevisiae deletion strains, locus YJR043C, strain POL32, hits give low values 1.01 | [5] 0.979 | [19] 1.03 | S. cerevisiae deletion strains, locus YLR058C, strain SHM2 (second series), hits give low values 1.01 | S. cerevisiae deletion strains, locus YLR085C, strain ARP6, hits give low values 1.02 | [20] 1.01 | S. cerevisiae deletion strains, locus YML094W, strain GIM5, hits give low values 0.997 | S. cerevisiae deletion strains, locus YMR219W, strain ESC1, hits give low values 1 | [6] 1.06 | [7] 0.959 | [8] 1.01 | S. cerevisiae deletion strains, locus YNL298W, strain CLA4 (second series), hits give low values 0.998 | [12] 1.01 | S. cerevisiae deletion strains, locus YNR030W, strain Alg12, hits give low values 1.01 | [21] 0.921 | [14] 1.02 | S. cerevisiae deletion strains, locus YPR135W, strain CTF4, hits give low values 1.06

CC(C)C(=O)c1c(C(C)C)nn2ccccc12
inactive: [15] 0.972 | [1] 1.06 | [2] 0.985 | [3] 0.995 | [4] 0.983 | [18] 0.984 | S. cerevisiae deletion strains, locus YGR229C, strain SMI1, hits give low values 0.942 | [5] 0.991 | [9] 0.985 | [10] 0.985 | [11] 0.962 | [12] 0.985 | [13] 0.936 | [21] 0.967

CC1=CCC2C3(C)C1=CC(=O)OC3CC1C(C)(C)CC(O)C(O)C12C (stereo not drawn)
inactive: S. cerevisiae deletion strains, locus YBR021W, strain FUR4, hits give low values 0.993 | [16] 1.02 | S. cerevisiae deletion strains, locus YCL029C, strain bik1, hits give low values 1 | S. cerevisiae deletion strains, locus YDL035C, strain GPR1, hits give low values 1.06 | S. cerevisiae deletion strains, locus YDL074C, strain BRE1, hits give low values 1.07 | [17] 1.01 | S. cerevisiae deletion strains, locus YDL185W, strain tfp1, hits give low values 0.996 | S. cerevisiae deletion strains, locus YDL192W, strain arf1, hits give low values 1.01 | S. cerevisiae deletion strains, locus YDR101C, strain arx1, hits give low values 1.02 | S. cerevisiae deletion strains, locus YDR162C, strain NBP2, hits give low values 1.02 | S. cerevisiae deletion strains, locus YDR318W, strain mcm21, hits give low values 0.981 | S. cerevisiae deletion strains, locus YDR388W, hits give low values 0.994 | S. cerevisiae deletion strains, locus YDR502C, strain sam2, hits give low values 0.998 | S. cerevisiae deletion strains, locus YER110C, hits give low values 0.991 | S. cerevisiae deletion strains, locus YER155C, strain BEM2, hits give low values 1 | S. cerevisiae deletion strains, locus YER167W, strain BCK2, hits give low values 1.03 | S. cerevisiae deletion strains, locus YGL078C, strain dbp3, hits give low values 1 | S. cerevisiae deletion strains, locus YGL086W, strain mad1, hits give low values 0.995 | S. cerevisiae deletion strains, locus YGL248W, strain PDE1, hits give low values 1.01 | S. cerevisiae deletion strains, locus YGR135W, strain pre9, hits give low values 0.979 | S. cerevisiae deletion strains, locus YGR252W, strain gcn5, hits give low values 0.96 | S. cerevisiae deletion strains, locus YHR079C, strain IRE1 (second series), hits give low values 0.989 | S. cerevisiae deletion strains, locus YHR094C, strain hxt1, hits give low values 0.99 | S. cerevisiae deletion strains, locus YHR129C, strain ARP1, hits give low values 1.01 | S. cerevisiae deletion strains, locus YHR200W, strain rpn10, hits give low values 0.983 | S. cerevisiae deletion strains, locus YIL066C, strain RNR3, hits give low values 1.05 | S. cerevisiae deletion strains, locus YIL073C, strain SPO22, hits give low values 1 | S. cerevisiae deletion strains, locus YIL125W, strain kgd1, hits give low values 1.01 | S. cerevisiae deletion strains, locus YIR030C, strain dcg1, hits give low values 0.986 | S. cerevisiae deletion strains, locus YJL095W, strain BCK1, hits give low values 1.03 | S. cerevisiae deletion strains, locus YJL134W, strain LCB3, hits give low values 1.01 | S. cerevisiae deletion strains, locus YJL168C, strain set2, hits give low values 0.991 | S. cerevisiae deletion strains, locus YJL187C, strain SWE1 (second series), hits give low values 1 | S. cerevisiae deletion strains, locus YKL009W, strain mrt4, hits give low values 1.05 | S. cerevisiae deletion strains, locus YKL068W, hits give low values 0.993 | S. cerevisiae deletion strains, locus YKL085W, strain MDH1 (second series), hits give low values 0.991 | S. cerevisiae deletion strains, locus YKL085W, strain MDH1, hits give low values 0.991 | S. cerevisiae deletion strains, locus YKL190W, strain CNB1, hits give low values 1.01 | S. cerevisiae deletion strains, locus YKR001C, strain vps1, hits give low values 1.02 | [19] 1.12 | S. cerevisiae deletion strains, locus YLR058C, strain SHM2, hits give low values 1.04 | S. cerevisiae deletion strains, locus YLR102C, strain apc9, hits give low values 0.991 | [20] 1.17 | S. cerevisiae deletion strains, locus YLR268W, strain sec22, hits give low values 1.03 | S. cerevisiae deletion strains, locus YLR330W, strain CHS5, hits give low values 1.01 | S. cerevisiae deletion strains, locus YLR371W, strain rom2, hits give low values 1 | S. cerevisiae deletion strains, locus YLR418C, strain cdc73, hits give low values 0.97 | S. cerevisiae deletion strains, locus YML016C, strain PPZ1, hits give low values 1.01 | S. cerevisiae deletion strains, locus YML032C, strain rad52, hits give low values 1 | S. cerevisiae deletion strains, locus YML124C, strain tub3, hits give low values 0.993 | S. cerevisiae deletion strains, locus YMR078C, strain ctf18, hits give low values 0.99 | S. cerevisiae deletion strains, locus YMR223W, strain ubp8, hits give low values 0.989 | [6] 1.01 | [7] 1.09 | S. cerevisiae deletion strains, locus YNL067W, strain RPL9B, hits give low values 0.997 | [8] 1.01 | S. cerevisiae deletion strains, locus YNL233W, strain BNI4, hits give low values 0.999 | S. cerevisiae deletion strains, locus YNL250W, strain rad50, hits give low values 0.962 | S. cerevisiae deletion strains, locus YNL271C, strain bni1, hits give low values 1 | S. cerevisiae deletion strains, locus YNL298W, strain CLA4, hits give low values 1.01 | S. cerevisiae deletion strains, locus YNL307C, strain MCK1, hits give low values 0.999 | S. cerevisiae deletion strains, locus YNR052C, strain pop2, hits give low values 0.998 | S. cerevisiae deletion strains, locus YOL012C, strain htz1 0.612 | S. cerevisiae deletion strains, locus YOL147C, strain pex11, hits give low values 0.998 | S. cerevisiae deletion strains, locus YOR061W, strain CKA2, hits give low values 1.06 | S. cerevisiae deletion strains, locus YOR069W, strain VPS5, hits give low values 1.01 | S. cerevisiae deletion strains, locus YOR136W, strain idh2, hits give low values 0.996 | S. cerevisiae deletion strains, locus YOR144C, strain elg1, hits give low values 1 | S. cerevisiae deletion strains, locus YOR184W, strain ser1, hits give low values 1.04 | S. cerevisiae deletion strains, locus YOR316C, strain cot1, hits give low values 0.989 | [14] 1.01 | S. cerevisiae deletion strains, locus YPR119W, strain clb2, hits give low values 0.987 | S. cerevisiae deletion strains, locus YPR141C, strain kar3, hits give low values 1 | S. cerevisiae deletion strains, locus YPR163C, strain tif3, hits give low values 1 | S. cerevisiae deletion strains, locus YPR167C, strain met16, hits give low values 0.985 | S. cerevisiae deletion strains, strain wtn01, hits give low values 1.01 | S. cerevisiae strains, strain wild type, hits give low values 1.04
